Screening data (PubChem)
Sampled rows, rich in hits. Any-hit rate of the full collection: about 10%.
JMJD2A Tudor – qHTS Assay for Inhibitors of JMJD2A-Tudor Domain; Lysine-specific demethylase 4A (Homo sapiens), O75164; AlphaScreen JMJD2A-Tudor / H3K4me3 peptide binding; Potency, µM (titrated, usually from 114 µM), for inactives: top-dose activity change, negative = inhibition, usual class: inhibitors; actives 4.4% (n = 390,000); further: potency means the concentration at half of the fitted maximal effect; on the % scale 0 is the no-effect control and ±100 the full control effect; nearly all actives have a fitted effect of over 50% in size
G9a inh – qHTS Assay for Inhibitors of Histone Lysine Methyltransferase G9a; AID 504332, 2011; Potency, µM (titrated, usually from 102 µM), for inactives: at the highest dose activity, negative = inhibition, actives largely listed as inhibitors; G9a H3K9 monomethylation, AlphaScreen, 2 h; Histone-lysine N-methyltransferase EHMT2 (Homo sapiens), Q96KQ7; actives 8.8% (n = 350,000); further: potency means the concentration at half of the fitted maximal effect; on the % scale 0 is the no-effect control and ±100 the full control effect; nearly all actives have a fitted effect of over 75% in size
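G9a (20 nM) preincubated 15 min RT with compounds, then 500 nM biotinylated H3K9 peptide and 20 uM SAM added; 2 h RT reaction. Monomethyl-H3K9 product detected by AlphaScreen with anti-H3K9me1 antibody, streptavidin donor and anti-rabbit IgG acceptor beads.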
BAZ2B inh – qHTS Assay for Inhibitors of BAZ2B | AlphaScreen BAZ2B-H3K14Ac peptide displacement | Potency, µM (series often up to 114 µM), without a hit: at the top dose activity change, negative = inhibition, most hits filed as inhibitors | actives 4.4% (n = 360,000); further: potency means the concentration at half of the fitted maximal effect; on the % scale 0 is the no-effect control and ±100 the full control effect; nearly all actives have a fitted effect of over 60% in size
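Complex of BAZ2B and biotin-H3K14Ac (50 nM apiece) forms over 30 min at RT, then faces library compounds up to 110 uM for another 30 min; AlphaScreen beads added, 20 min dark incubation, luminescence read.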
HP1b binding inh – HTS for Inhibitors of HP1-beta Chromodomain Interactions with Methylated Histone Tails | AlphaScreen HP1-beta / biotin-H3K9me3 peptide binding | Potency, µM (titrated, usually from 114 µM), without a hit: at the top dose activity change, negative = inhibition, actives largely listed as inhibitors | actives 0.56% (n = 390,000) | Chromobox protein homolog 1 (Homo sapiens), P83916 | AID 540317, 2011; further: potency means the concentration at half of the fitted maximal effect; nearly all actives have a fitted effect of over 70% in size
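Compound inhibition of the preformed complex between 50 nM HP1-beta and 50 nM biotinylated H3K9me3 peptide was read by AlphaScreen. Buffer was PBS pH 7.4 with 0.01% Tween-20. Incubations ran 30 min at room temperature, with 10 ug/mL donor/acceptor beads.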
CtBP-E1A blk – qHTS Assay for Inhibitors of the CtBP/E1A Interaction. actives 0.49% (n = 340,000). activity change, % (no concentration beside the values). AID 651724, 2012. CtBP / adenovirus E1A interaction (AlphaScreen). AlphaScreen GST-E1A/His-CtBP binding, 1536-well; hits give low values; in the data active means activity change below about -65%; inconclusive means mostly about -30% to -63%; further: on the % scale 0 is the no-effect control and ±100 the full control effect
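AlphaScreen with 125 nM GST-E1A and 125 nM His-CtBP (5X stocks) in Tris pH 8.0, 300 mM NaCl, BSA, Tween 20, TCEP. Compounds preincubated 2 h at 37 deg C, then glutathione donor/nickel acceptor beads added for 1 h at 37 deg C in dark.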
Six1-Eya2 inh – qHTS Assay for Inhibitors of the Six1/Eya2 Interaction | Homeobox protein SIX1 (Homo sapiens) + Protein phosphatase EYA2 (Homo sapiens), … | AlphaScreen GST-Six1/His-Eya2 binding, biochemical; hits give low values | activity change, % (concentration not given with the values) | actives 0.56% (n = 360,000) | AID 651725, 2012; in the data active means activity change below about -65%; inconclusive means mostly about -30% to -63%; further: on the % scale 0 is the no-effect control and ±100 the full control effect
Target sequence (O00167 whole entry, looked up): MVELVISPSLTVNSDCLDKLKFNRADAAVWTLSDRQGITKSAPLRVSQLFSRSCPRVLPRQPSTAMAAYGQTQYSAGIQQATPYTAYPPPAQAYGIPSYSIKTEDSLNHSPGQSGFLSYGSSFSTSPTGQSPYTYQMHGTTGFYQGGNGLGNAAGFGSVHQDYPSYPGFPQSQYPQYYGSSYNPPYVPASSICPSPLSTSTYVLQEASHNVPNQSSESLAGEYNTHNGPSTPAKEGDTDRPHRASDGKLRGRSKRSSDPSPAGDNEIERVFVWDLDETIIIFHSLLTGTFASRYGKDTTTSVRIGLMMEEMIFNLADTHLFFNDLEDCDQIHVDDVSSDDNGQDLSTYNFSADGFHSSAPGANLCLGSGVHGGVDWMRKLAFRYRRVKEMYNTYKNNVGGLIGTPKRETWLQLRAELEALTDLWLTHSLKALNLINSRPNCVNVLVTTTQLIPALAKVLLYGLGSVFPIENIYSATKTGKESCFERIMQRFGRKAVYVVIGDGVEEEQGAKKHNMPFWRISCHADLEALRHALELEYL
Target sequence (Q15475 whole entry, looked up): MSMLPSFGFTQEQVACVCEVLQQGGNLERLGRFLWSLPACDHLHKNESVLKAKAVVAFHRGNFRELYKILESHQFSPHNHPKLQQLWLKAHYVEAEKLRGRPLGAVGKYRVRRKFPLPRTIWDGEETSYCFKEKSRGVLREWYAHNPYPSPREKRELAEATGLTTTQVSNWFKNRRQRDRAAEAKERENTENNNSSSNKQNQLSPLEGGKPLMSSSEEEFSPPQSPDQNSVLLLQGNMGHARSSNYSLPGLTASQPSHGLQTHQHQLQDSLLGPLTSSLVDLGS
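AlphaScreen with GST-Six1 and His-Eya2 (5X mix: 250 nM and 500 nM), glutathione donor and nickel acceptor beads; buffer 50 mM Tris pH 8.0, 300 mM NaCl, 1 mM TCEP; 1 h at 37 C in the dark.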
The depositor's hits bear a star; ? = inconclusive; / = no result given; [ ] = another dose, or the depositor's remark. Unless noted, the call rests on the fitted dose curve; in most records, active means well fitted inhibition curve with a large enough effect; inconclusive means small, poorly fitted or top-dose-only effect; inactive means no such curve, though single readings can be large or run the other way.

SMILES	JMJD2A Tudor	G9a inh	BAZ2B inh	HP1b binding inh	CtBP-E1A blk	Six1-Eya2 inh
Cc1ccc(S(=O)(=O)N/N=C/c2ccc(O)c(O)c2)cc1[N+](=O)[O-]	?	35.5µM*	-34.8%	-18.1%	3.8	-0.5
COC(=O)c1cccc(NC(=O)CCNC(=O)c2ccco2)c1	-0.4%	22.5%	0.5%	27.6%	0.0	3.3
CNC(=O)[C@]1(C(F)(F)F)C[C@H](CCC2CCCCC2)CCCO1	9.7%	/	/	70.0%	/	/
O=C(O)Cc1ccc(NC(=O)CCN2C(=O)c3ccc([N+](=O)[O-])cc3C2=O)cc1	-4.5%[11.4 µM]	-1.2%	-15.5%	33.7%	/	2.4
O=C(Nc1ccccc1N1CCCC1)c1cc(S(=O)(=O)N2CCOCC2)ccc1Cl	-33.8%	50.1µM*	-37.5%	-9.0%	-4.2	-6.4
COc1cc([N+](=O)[O-])cc(/C=N/N(CCC#N)C(C)=O)c1O	-6.9%	44.7µM*	?	11.0%	5.9	2.3
CN1C(=O)/C(=C2\SC(=S)N(CCCCCC(=O)O)C2=O)c2ccccc21	?	-27.4%	-20.6%	39.8µM*	8.4	-0.9
O=C(NCCNCc1ccccn1)c1ccco1	-17.4%	8.8%	?	37.2%	?	?
COc1cc(S(=O)(=O)N2CCOCC2)ccc1NC(=O)COC(=O)CC12CC3CC(CC(C3)C1)C2	-20.0%	1.41µM*	-2.3%	41.0%	0.0	11.8
COc1cc(OC)cc(C(=O)Nc2ccc3nc4c(c(Nc5ccc(OC)c(OC)c5)c3c2)CCCC4)c1	?	17.8µM*	10µM*	?	/	/
CCCSc1ncc(Cl)c(C(=O)Nc2c(C(=O)c3ccc(F)cc3)oc3ccccc23)n1	-18.8%	-2.2%[59 µM]	0.2%	6.6%	/	/
CCOc1cc(-c2nnc(NC(=O)c3ccco3)o2)cc(OCC)c1OCC	-24.1%	37.4%[59 µM]	10.0%	16.3%	-3.2	3.4
c1ccc(-c2cn3nc4c(nc3n2)CCCC4)cc1	17.2%	50.1µM*	6.4%	67.4%	11.6	3.7
Cc1ccc(NC(=O)CSc2ccccc2)cc1S(=O)(=O)N1CCCCC1	-16.0%	33.7%[12.7 µM]	-19.1%	21.6%	-2.4	1.0
CCc1ccc(Nc2n[n+](-c3ccccc3)c(/C=C/c3ccccc3)s2)cc1	/	39.8µM*	28.2µM*	/	/	/
COc1ccc(-n2cccc2/C=C2\C(=N)N3N=C(c4ccco4)SC3=NC2=O)cc1	14.1µM*	?	39.8µM*	-13.7%	-10.1	-25.2
NC(=O)COc1ccc2oc(-c3ccccc3)cc(=O)c2c1	-3.0%	50.1µM*	/	7.2%	2.7	-13.9
CCOc1ccc(-c2cnc(NCc3ccc(OC)cc3OC)n2C)cc1	28.2µM*	15.8µM*	?	?	/	/
CSc1cccc(NC(=O)C2CCN(c3nc4ccccc4[nH]3)CC2)c1	-20.8%	-31.4%[59 µM]	-20.5%	21.5%[57 µM]	/	/
CN1CCN(/N=C/c2ccc(Cl)c(Cl)c2)CC1	?	?	?	-10.9%	6.8	-6.0
Cc1ccc2sc(N(CCCN(C)C)C(=O)c3ccc(Br)s3)nc2c1C	?	35.5µM*	?	4.2%	-25.2	-20.0
Cc1ccc(C(=O)CSc2cc(C)[nH]c(=O)n2)cc1	?	-9.3%[0.501 µM]	44.7µM*	-4.2%	/	-6.3
COc1ccc(Cc2c(-c3ccc(OC)c(OC)c3)nc3cc(C)c(Br)c(C)n23)c(C)c1	/	/	/	/	-21.0	-7.0
C=CCn1c(SCc2nc(N)nc(N(C)C)n2)nnc1-c1cccnc1	-11.5%	50.1µM*	?	21.0%	-4.3	3.2
CN(CC(=O)Nc1ccc(N2CCOCC2)cc1)C(=O)c1cc(S(=O)(=O)N(C)C)ccc1Cl	-16.6%	?	-18.7%	4.0%	1.3	7.6
SMILES	JMJD2A Tudor	G9a inh	BAZ2B inh	HP1b binding inh	CtBP-E1A blk	Six1-Eya2 inh
COc1ccc(NC(=O)C2CCCN2S(=O)(=O)c2cccc3cccnc23)cc1OC (centres undefined)	-16.8%	32.7%	-11.9%	3.3%[57 µM]	/	-6.4
CCC(CO)NS(=O)(=O)c1cc(-c2nn(C)c(=O)c3ccccc23)ccc1C (centres undefined)	-9.8%	13.8%	1.1%	37.6%	0.4	-19.6
COCc1nnc(NC(=O)C2CCN(C(=O)c3ccco3)CC2)s1	13.4%	12.6µM*	-2.0%	-15.9%	-4.0	-1.3
O=C(C1=C(c2ccccc2)C(=O)c2ccccc2C1=O)c1ccccc1	22.4µM*	35.5µM*	12.6µM*	?	-21.6	?
O=C(Nc1ccc2c(c1)OCO2)C1Cc2c(-c3ccc4c(c3)OCO4)ccnc2O1 (centres undefined)	/	/	/	/	-18.5	-22.2
NC(=O)c1ccsc1NC(=O)COc1ccccc1	50.1µM*	-33.8%[59 µM]	-3.3%	?	?	-25.7
CC(=O)Nc1cc(-c2ccc(Cl)cc2)[nH]n1	-4.5%	10.5%[12.7 µM]	-29.3%	45.9%	6.7	-1.9
O=[N+]([O-])c1cccc(S(=O)(=O)NCCCn2ccnc2)c1	-23.0%	25.1%[59 µM]	50.1µM*	1.2%	-0.8	1.3
O=[N+]([O-])c1ccc(COc2cccc(CNc3ccc(Br)cc3)c2)cc1	-28.7%	44.7µM*	-36.5%	-1.1%	-26.8	?
O=C(O)CCn1nnc(-c2cccs2)n1	-13.4%	?	79.4µM*	17.1%	5.3	2.1
O=C(NNc1ccc([N+](=O)[O-])cc1)c1ccco1	-3.9%	44.7µM*	-10.7%	11.0%	4.1	9.5
CCN(CC)C(=O)CSc1nnc(-c2ccccn2)n1-c1ccc(C)c(C)c1	?	-6.6%[59 µM]	44.7µM*	49.6%	-14.2	-16.9
COc1ccc(Cl)cc1NC(=O)CSc1nnc2[nH]c(=O)cc(C)n12	-8.1%	0.8%[59 µM]	-13.0%	35.7%	/	/
COc1cccc2c1c(NC(=O)Nc1ccc(F)cc1F)nn2C	-6.2%	-5.4%	-35.1%	38.4%	9.3	6.8
Cc1cc(C)c2c(N)c(C(=O)c3ccccc3)oc2n1	-13.9%	?	11.2%	40.6%	15.7	10.7
COc1ccc(OC)c(NC(=O)c2cc(-c3cc(C)cc(C)c3O)n[nH]2)c1	-18.6%	20.4%	1.8%	18.9%	3.8	-2.3
